In PubChem BioAssay (NCI):
Compounds without any hit were thinned out: in the full panel of roughly 79,000, 15% have a hit. A number with no mark means an inactive call. Activity calls are given as the source filed them. Cut-off read from the data, not from the text of the source: active = growth inhibition above about 70%; inactive = the rest.

What was measured:
[1] = NCI Yeast Anticancer Drug Screen. Data for the rad50 strain (AID 155);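 note: 0% = growth of vehicle-only cultures of the same strain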; conditions: S. cerevisiae rad50 strain growth inhibition, stronger effect = higher value; at 50.0 µM unless noted
Procedure, shortened: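 Compounds were tested on a yeast strain with an engineered DNA damage repair alteration; the reported value is growth inhibition normalised to vehicle treatment.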

[2] = NCI Yeast Anticancer Drug Screen. Data for the mec2-1 strain (AID 157); conditions: S. cerevisiae mec2-1 strain, stronger effect = higher value; at 50.0 µM unless noted
Procedure, shortened: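 Yeast mec2-1 mutant treated with compound. Readout: growth inhibition vs vehicle controls.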

[3] = NCI Yeast Anticancer Drug Screen. Data for the sgs1 mgt1 strain (AID 161);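 note: 0% = growth of cultures given vehicle only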; conditions: S. cerevisiae sgs1 mgt1 strain, stronger effect = higher value; at 50.0 µM unless noted
Procedure, shortened: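 Test agents were incubated with a DNA-repair-mutant yeast strain. Growth was then read and compared against vehicle-treated controls.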

[4] = NCI Yeast Anticancer Drug Screen. Data for the cln2 rad14 strain (AID 165);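 note: 0% = growth equal to vehicle treated cultures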; conditions: S. cerevisiae cln2 rad14 strain, stronger effect = higher value; at 50.0 µM unless noted
Procedure, shortened: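 cln2 rad14 yeast strain; compound exposure; growth inhibition read vs vehicle controls.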

[5] = NCI Yeast Anticancer Drug Screen. Data for the bub3 strain (AID 167); conditions: S. cerevisiae bub3 mutant strain, stronger effect = higher value; at 50.0 µM unless noted
Procedure, shortened: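 Growth of a checkpoint-deficient yeast mutant is measured after compound exposure. Values represent inhibition relative to vehicle.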

[6] = NCI Yeast Anticancer Drug Screen. Data for the mlh1 rad18 strain (AID 175); conditions: S. cerevisiae mlh1 rad18 strain growth inhibition, stronger effect = higher value; at 50.0 µM unless noted
Procedure, shortened: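 Yeast w/ defined DNA-repair lesions; compound exposure; growth vs vehicle controls → % inhibition.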

SMILES | growth inhibition [1] | growth inhibition [2] | growth inhibition [3] | growth inhibition [4] | growth inhibition [5] | growth inhibition [6]
O=S1(=O)CCC12CC1c3ccccc3C2c2ccccc21 (stereo unspecified) | -6.1% | -6.05% | -11.6% | -2.85% | -11.1% | -6.85%
Nc1nnc2nc(CC(=O)c3cccc([N+](=O)[O-])c3)/c(=C/C(=O)c3cccc([N+](=O)[O-])c3)n12 | 33.5% | 18.7% | 12.2% | 7.45% | -4.8% | 22.8%
O=[N+]([O-])c1cc(F)ccc1S(=O)(=O)c1ccccc1 | 31.6% | -40.5% | 7.8% | 1.85% | -23.2% | 0.65%
O=C(CCCCCCCC(=O)NO)NO | -10.8% | 6.6% | 12.8% | 3.65% | 2.5% | -9.4%
O=C(NCc1ccccc1)c1n[nH][nH]c1=O | 3.05% | 5.8% | 12.2% | -8.15% | -3.3% | 20.6%
CCC1CSC(NS(=O)(=O)c2ccc(N)cc2)=N1 (stereo unspecified) | -18.4% | -3.5% | -0.7% | -39% | 2.15% | 1.3%
COc1cc2c(c(OC)c1OC)-c1ccc(SC)c(=O)cc1[C@@H](NC(=O)CCl)CC2 | -2.1% | 19.6% | 0.5% | 6.85% | 16.6% | 15.6%
O=c1ccc2ccc3[nH]onc3c2c1 | 10.2% | -12.6% | -5.85% | -48.8% | -26.4% | -2.2%
CC(=O)O[C@@H]1C(=O)C=C(C)[C@@H]2[C@@H](OC(=O)C=C(C)C)[C@H]3OC(=O)C[C@H]4[C@@H](C)[C@@H](O)[C@]5(O)OC[C@]34[C@H]5[C@@]12C | 87.4% (active) | 71.5% (active) | 71.8% (active) | 88.5% (active) | 79.5% (active) | 91.8% (active)
O=Nc1c(O)c2ccccc2[nH]c1=O | 15.6% | 33.6% | 34.6% | 24.9% | 57.5% | 30.4%
CC(=O)OC1CCC(=O)C2C(C(=O)O)CCCC12 (stereo unspecified) | 6.9% | -21.8% | -19.2% | -6.1% | -1.75% | 0.25%
c1cncc(C2N3CCCCC3[C@@H]3c4[nH]c5ccccc5c4CCN23)c1 (stereo partly specified) | -26.6% | -40.5% | -22.8% | -8.25% | -15.1% | -26.9%
O=C(O)CSCC(=O)Nc1ccccc1Cl | -11.6% | -10.3% | 14.6% | 6.05% | 4.3% | -0.35%
CC(C)(C)c1ccc(C(C)(C)C)c(N2C(=O)c3ccc4c5ccc6c7c(ccc(c8ccc(c3c48)C2=O)c75)C(=O)N(c2cc(C(C)(C)C)ccc2C(C)(C)C)C6=O)c1 | -15.2% | -7.9% | -4.25% | -6.2% | -11.9% | -6.8%
NCCCC(=S)S | -4.35% | 12.6% | -0.75% | 12.8% | 13.8% | 13.4%
O=C(O)CC(c1ccccc1)C(CC(=O)O)c1ccccc1 (stereo unspecified) | -3.8% | 8.75% | 17.6% | 17.2% | 5.95% | 9.85%
Nc1ccc(N)c2c(O)c3ccccc3c(O)c12 | 5.2% | 11.8% | 12.9% | -1.8% | 1.8% | 22%
COC(=O)C(NC(=O)c1ccccc1)C(c1ccc(Cl)cc1)P(=O)(OC)OC (stereo unspecified) | -19.6% | -1% | 12% | 22.2% | -7.85% | -17.9%
Nc1ncc2c(=O)[nH][nH]c(=O)c2n1 | 34.9% | 31.6% | 16.6% | 12.4% | 3.4% | -5.5%
COc1ccc(C2OC3=C(Nc4ccccc4N3)C2=O)cc1 (stereo unspecified) | 19.5% | 5.8% | 27.4% | 14.1% | -14.3% | 46.2%
CCCCCCCCCCCCCCCCCC(=O)CBr | 14% | 9.9% | 10.9% | -25.4% | 2.2% | 38.9%
